Experimental data from PubChem BioAssay AID651660 (Broad Institute, 2012).
About 15 (0.8%) of roughly 1,900 compounds were called active.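 How the source made its calls: active means every replicate shows at least 50% inhibition; inconclusive means mean inhibition at least 50% but some replicate below; inactive means the rest.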 This excerpt belongs to a sample that is enriched for actives.

These compounds were tested against DNA repair protein RAD52 homolog (Homo sapiens) (UniProt P43351) (assay: inhibition of RAD52-mediated strand annealing – biochemical, FRET, single point, primary screen (AID 651660;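 further: 0% = median of neutral control wells and 100% = median of positive control wells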)). Details: Recombinant RAD52 ssDNA annealing, FRET fluorescence, 30 min; at 18.7 µM; stronger effect = higher value.
Chain of DNA repair protein RAD52 homolog (Homo sapiens) (P43351 whole entry, looked up): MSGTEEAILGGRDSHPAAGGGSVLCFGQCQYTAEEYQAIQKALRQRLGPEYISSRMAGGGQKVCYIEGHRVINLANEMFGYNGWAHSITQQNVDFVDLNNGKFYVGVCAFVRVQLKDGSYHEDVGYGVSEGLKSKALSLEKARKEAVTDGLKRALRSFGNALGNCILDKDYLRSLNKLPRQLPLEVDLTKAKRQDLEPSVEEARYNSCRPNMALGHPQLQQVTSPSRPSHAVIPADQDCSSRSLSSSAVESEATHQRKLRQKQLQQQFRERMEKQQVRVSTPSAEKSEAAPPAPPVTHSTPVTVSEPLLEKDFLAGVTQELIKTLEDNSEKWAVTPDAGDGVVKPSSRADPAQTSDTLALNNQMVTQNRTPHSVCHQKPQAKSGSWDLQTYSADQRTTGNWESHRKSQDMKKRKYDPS

inhibition, inactive:
CCOc1ccc(C(=O)Nc2ccc(N3CCN(C(C)=O)CC3)cc2)cc1[N+](=O)[O-] -3.31%
COC(=O)c1cc(OC)c(OC)c(OC)c1[N+](=O)[O-] -11.8%
CCc1cccc(OC2OC(CO)C(O)C(O)C2NC(C)=O)c1 (configuration not stated) -3.23%
C=C(C)COc1ccc(-c2n[nH]c(C)c2-c2ccc(OC)cc2)c(O)c1 17.8%
CC(=O)N(CCC(Cc1ccccc1)c1ccco1)Cc1ccco1 (configuration not stated) -17.2%
CC(=O)N(CCC1(C(C)C)CCOC(C)(C)C1)Cc1ccco1 (configuration not stated) -19%
Cc1ccc(C2CC(=O)C(C=NCCN3CCN(CC(=O)Nc4cc(C)cc(C)c4)CC3)=C(O)C2)cc1 (configuration not stated) -3.07%
CC(=O)c1cccc2c(O)c(C3=Nc4ccccc4C3=O)[nH]c12 -6.23%
CCOC(=O)c1oc2cc(O)cc(C)c2c(=O)c1-c1cscn1 5.2%
COc1cccc2c1C(=O)O/C2=C/c1ccc2c(c1)OCO2 -3.05%
COc1ccc2c(C=O)cn(C)c2c1 -1.85%
COc1ccccc1N=CC1=C(O)CC(c2ccccc2)CC1=O (configuration not stated) -25.4%
COc1ccc(-c2noc(CCc3ccccc3)n2)cc1 -6.01%
COC(=O)c1ccc(OCCCCN2CC(C)OC(C)C2)cc1 (configuration not stated) -1.97%
O=C(NCCc1ccccc1)C1CCN(C2CCN(Cc3ccco3)CC2)CC1 -15.9%
CC(=O)c1cn(C)c(=O)[nH]c1=O -3.65%
Cc1cccc(Nc2ccccc2C(=O)O)c1C -13.3%
CC(C)CC1c2[nH]c3ccccc3c2CCN1C(=O)CCC(=O)N(C)C (configuration not stated) -3.31%
CC[C@H](CO)NCCN[C@H](CC)CO -5.2%
COc1ccc(Br)cc1C(=O)Nc1ccc(C(=O)O)cc1 -5.54%
CCN(Cc1cnn(C)c1)Cc1nc(C(c2ccccc2)c2ccccc2)no1 1.94%
COc1cccc(/C=C/C(=O)c2c(O)cc(C)oc2=O)c1O -38.5%
COc1cc(CC(=O)NCCc2ccc(S(N)(=O)=O)cc2)cc(OC)c1OC -2.62%
CC(C)CC(NC(=O)CNC(=O)C1O[C@@H]2OC(C)(C)O[C@@H]2[C@H]2OC(C)(C)O[C@@H]12)C(=O)O (some centres not stated) -7%
CN(C)CCOc1ccccc1Cc1ccccc1 1.84%
OC12CCCCC1C(c1ccc3c(c1)OCO3)N(Cc1cccc(F)c1)CC2 (configuration not stated) -0.832%
COc1ccc(C2NC(=O)c3ccccc3O2)c(OC)c1OC (configuration not stated) -1.29%
COCCNC(=O)CSc1ccc(Cl)cc1 -17.2%
O=C(CCCCCCCC(=O)c1ccccc1)c1ccccc1 2.66%
Cc1oc2c(CN3CCCC3)c(O)ccc2c(=O)c1-c1ccc(Cl)cc1 2.93%
CN(C)CCCN1c2ccccc2Sc2ccc(C(F)(F)F)cc21 29.1%
Cc1ccc2nc(C)c3c(c2c1)OC(C(C)(Cl)Br)C3 (configuration not stated) 3.5%
O=C(NCCCCCc1nc2ccccc2[nH]1)c1ccccc1Cl -0.634%
OCCOCCN1CCN(C(c2ccccc2)c2ccc(Cl)cc2)CC1 (configuration not stated) 7.68%
Cn1c2ccccc2c2cc(/C=C(\NC(=O)c3ccccc3)C(=O)O)ccc21 -10.8%
NC(=O)[C@@H]1[C@@H]2C(=O)N(c3ccc(F)cc3)C(=O)[C@@H]2[C@H]2C=Cc3ccccc3N21 -124%
OCCN(CCO)c1ccc2ccccc2c1 -0.71%
CCOC(=O)c1ccc2[nH]c(C)c(CCC(C)=O)c(=O)c2c1 0.469%
COC(=O)c1cc(-c2c(C)oc3cc(OC)ccc3c2=O)c(C)o1 2.67%
Cc1ccc2nc(NC3=NC(CC(=O)O)C(=O)N3)nc(C)c2c1 (configuration not stated) 7.8%
CCOC(=O)c1c(O)c2c([nH]c1=O)CCCC2 2.81%
CCOC(=O)c1cnc2ccccc2c1NCCO 10.9%
CC(OC(=O)c1cc(=O)[nH]c2ccccc12)C(=O)c1ccccc1 (configuration not stated) 1.44%
Nc1ccc2nc(Cc3ccccc3)[nH]c2c1 33.4%
COc1ccc(C2C3=C(CC(C)(C)CC3=O)N(C)C3=C2C(=O)CC(C)(C)C3)cc1 -13.9%
CN1CCc2c(n(CC(O)CN(CCO)CCO)c3ccccc23)C1=O (configuration not stated) 11.3%
CCC(=O)Oc1ccc(C(=O)Nc2ccc([N+](=O)[O-])cc2)cc1 3.79%
CC(=O)SC1CC2=CC(=O)CCC2(C)C2CCC3(C)C(CCC34CCC(=O)O4)C12 (configuration not stated) -15.3%
C#CCN1C(=O)C(O)(c2c(C)[nH]c3ccccc23)c2ccccc21 (configuration not stated) -11.1%
O=C(CCCn1c(=O)oc2ccccc21)N1CCN(c2ccc(F)cc2)CC1 -3.01%
CC1(C)CC(=O)c2cn3c(nc2C1)nc1ccccc13 -4.04%
CC(=O)NCCCC(=O)NC(CCC(=O)OCc1ccccc1)C(=O)OCc1ccccc1 (configuration not stated) -10.8%
COc1cccc(N2C(=O)CC(c3c[nH]c4ccccc34)C2=O)c1 (configuration not stated) -22.5%
COc1ccc2[nH]c(=O)c3c(c2c1)OC(C)(C)C=C3 -5.72%
CC1(C)OC2OC(C(=O)N/N=C/c3ccccc3F)C3OC(C)(C)OC3C2O1 (configuration not stated) -8.91%
COc1c2ccoc2nc2c(OC)cccc12 10.6%
CC(NC(=O)OCc1ccccc1)C(=O)N1CC(O)CC1C(=O)O (configuration not stated) -5.77%
COCCCNc1nc2c([nH]1)c(=O)[nH]c(=O)n2C -1.14%
CCN(CC)CCCNC(=O)C1c2ccccc2Oc2ccccc21 4.59%
Clc1ccc(CCNc2ncnc3nc[nH]c23)cc1 1.95%
OCCN(Cc1nc(-c2ccc3c(c2)OCO3)no1)Cc1cccs1 2.4%
CC1(C)CC(=O)C(C(=O)CCCCC(=O)C2C(=O)CC(C)(C)CC2=O)C(=O)C1 -11.5%
CN1C(=O)C(O)(CC(=O)/C=C/C=C/c2ccccc2)c2ccccc21 (configuration not stated) -13.6%
Cc1nc2cc3ccccc3cc2c(=O)[nH]1 -5.13%
Cc1ccc2c(c1)C(O)(CC(=O)/C=C/C=C/c1ccccc1)C(=O)N2 (configuration not stated) -10.7%
CCc1cc(/C(Cc2ccccn2)=N\O)c(O)cc1O -33.7%
CCN(CC)c1ccc([C@H]2[C@@H]3CCCC[C@]3(O)CCN2CC(=O)NCc2ccco2)cc1 -20.6%
O=C(N/C(=C/C=C\c1ccccc1)C(=O)N1CCOCC1)c1ccc(Br)cc1 8.04%
CN1CC2CCCC3(C1)C(=O)NC1(CCCCC1)N=C23 (configuration not stated) -2.27%
CCC(=O)Oc1ccc(/C(CC)=C(\CC)c2ccc(OC(=O)CC)cc2)cc1 -4.46%
S=C(NCCOCCOCCNC(=S)Nc1ccccc1)Nc1ccccc1 4.23%
O=C1Cc2ccccc2C(c2ccccc2)N1 (configuration not stated) -8.11%
CCOc1ccc(NC2OC(C)C(O)C(O)C2O)c([N+](=O)[O-])c1 (configuration not stated) -2.79%
C(=C\c1ccc2ccccc2n1)/c1ccccc1 3.46%
COc1cc(/C=C/C(=O)N2CCCC2)cc(OC)c1OC -3.32%
CCOc1ccccc1Oc1coc2cc(OCC(=O)O)ccc2c1=O -12.3%
COc1ccc(C(CC(=O)N2CCOCC2)C(C)C)cc1 (configuration not stated) 4.92%
COc1ccc(/C=C(/C#N)c2cccnc2)cc1OC -8.25%
C/C(=N\N=C1\NC(=O)C(CC(=O)Nc2ccc(Cl)cc2)S1)c1ccco1 (configuration not stated) -15.6%
COc1cc(CO)ccc1OCc1nnnn1-c1ccc(C)cc1 5.41%
Cc1cnc(C(=O)N2CCCC(C(=O)c3ccc(Cl)cc3C)C2)cn1 (configuration not stated) 3.18%
CCn1c(N2CCN(CC(=O)c3c(C)n(C)c4ccc(OC)cc34)CC2)nc2c1c(=O)[nH]c(=O)n2C -1.17%
CC(C)CCn1c(N2CCc3ccccc3C2)nc2c1c(=O)[nH]c(=O)n2C -3.91%
O=c1oc2c(CN3CCN(CCO)CC3)c(O)ccc2cc1-c1ccccn1 -38.1%
COc1ccc(NC(=S)NCCc2c[nH]c3ccccc23)cc1 7.25%
CN(C)CCCN1c2ccccc2CCc2ccc(Cl)cc21 16%
COc1ccc(CN(CCC(c2ccccc2)c2ccc(OC(C)C)cc2)C(=O)CCl)cc1OC (configuration not stated) 28.8%
CN(C)C(=O)CCCCCCCCC(=O)N(C)C -13.3%
COc1ccc(-c2[nH]ncc2CN(CCO)Cc2cccs2)c(F)c1 -3.67%
Clc1ccc(OCCCN2CCCCC2)c(Br)c1 5.3%
O=C(CN1C(=O)C2CCc3[nH]c4ccccc4c3C2C1=O)N1CCCC1 (configuration not stated) -14.6%
CCC1CCc2c(sc(NC(=O)c3cccnc3)c2C(N)=O)C1 (configuration not stated) -5.46%
COc1cccc(-n2cc(CNCc3c(C(=O)N(C)C)nc4ccc(Cl)cn34)cn2)c1 -5.77%
Nc1ncnc2c1ncn2C1OC(CO)C(O)C1O (configuration not stated) -0.087%
Cc1c(NC(=O)c2cccs2)cccc1[N+](=O)[O-] 0.122%
COC(=O)c1sccc1NC(=O)Nc1ccccc1F -4.3%

inhibition, active:
Nc1ccc2[nH]ncc2c1 59.5%
COc1ccc(CNCCC(c2ccc(F)cc2)c2ccc(OC(C)C)cc2)cc1OC (configuration not stated) 57.6%
COc1ccc(CCNc2ncnc3c2[nH]c2cc(OC)c(OC)cc23)cc1OC 68.2%
OCCN1CCN(CCCN2c3ccccc3Sc3ccc(Cl)cc32)CC1 73.4%
c1ccc(Nc2cccc3c(Nc4ccccc4)cccc23)cc1 51.9%
OCCN1CCN(CCCN2c3ccccc3Sc3ccc(C(F)(F)F)cc32)CC1 65.2%
